Results filed as inconclusive are left out. The source made the active and inactive calls. The call rests on the fitted dose curve; in most records, active means well fitted curve in the direction sought with a large enough effect; inconclusive means small, poorly fitted or top-dose-only effect, or another doubt; inactive means no such curve, though single readings can be large; an effect the other way counts as inactive or inconclusive.
Experiments:
[1] = Quantitative High-Throughput drug screen in 47 multiple myeloma cell lines against the NCATS MIPE library collection: NCIH929_DSMZ cell viability assay (AID 1918978); further: nearly all actives have a fitted effect of over 35% in size
In short: (§1)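 qHTS format: cells plated (500/well), pin-dosed with MIPE 4.0 compounds, kept 48 h at 37 °C. Readout was CellTiter-Glo luminescence, median RLU.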

[2] = Quantitative High-Throughput drug screen in 47 multiple myeloma cell lines against the NCATS MIPE library collection: OCIMY1_PLB cell viability assay (AID 1918979); further: nearly all actives have a fitted effect of over 35% in size; on viability: series mostly up to about 46 µM
In short: as §1

[3] = Quantitative High-Throughput drug screen in 47 multiple myeloma cell lines against the NCATS MIPE library collection: MM1S_ATCC cell viability assay (AID 1918980); further: nearly all actives have a fitted effect of over 45% in size
In short: as §1

[4] = Quantitative High-Throughput drug screen in 47 multiple myeloma cell lines against the NCATS MIPE library collection: MM1R_ATCC cell viability assay (AID 1918981); further: nearly all actives have a fitted effect of over 35% in size
In short: as §1

[5] = Quantitative High-Throughput drug screen in 47 multiple myeloma cell lines against the NCATS MIPE library collection: OCIMY5_PLB cell viability assay (AID 1918988); further: nearly all actives have a fitted effect of over 65% in size
In short: as §1

[6] = Quantitative High-Throughput drug screen in 47 multiple myeloma cell lines against the NCATS MIPE library collection: SKMM1_PLB cell viability assay (AID 1919863); conditions: SKMM1 myeloma viability, CellTiter-Glo ATP, 48 h; viability: hits give low values; further: nearly all actives have a fitted effect of over 35% in size; on viability: series mostly up to about 46 µM
In short: as §1

[7] = Quantitative High-Throughput drug screen in 47 multiple myeloma cell lines against the NCATS MIPE library collection: KMS12BM_JCRB cell viability assay (AID 1918971); further: nearly all actives have a fitted effect of over 35% in size
In short: (§2)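 Myeloma cell lines, 500 cells per well, exposed to MIPE 4.0 library compounds for 48 h at 37C, 5% CO2. Viability from ATP by CellTiter-Glo luminescence; normalised to DMSO (100%) and media-only (0%) wells.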

[8] = Quantitative High-Throughput drug screen in 47 multiple myeloma cell lines against the NCATS MIPE library collection: MOLP8_DSMZ cell viability assay (AID 1918977); further: nearly all actives have a fitted effect of over 45% in size
In short: as §1

[9] = Quantitative High-Throughput drug screen in 47 multiple myeloma cell lines against the NCATS MIPE library collection: OPM1_PLB cell viability assay (AID 1918989); further: nearly all actives have a fitted effect of over 40% in size
In short: as §1

[10] = Quantitative High-Throughput drug screen in 47 multiple myeloma cell lines against the NCATS MIPE library collection: MMM1_PLB cell viability assay (AID 1918976); further: nearly all actives have a fitted effect of over 35% in size
In short: as §1

[11] = Quantitative High-Throughput drug screen in 47 multiple myeloma cell lines against the NCATS MIPE library collection: KMS34_JCRB cell viability assay (AID 1918985); further: nearly all actives have a fitted effect of over 40% in size
In short: as §1

[12] = Quantitative High-Throughput drug screen in 47 multiple myeloma cell lines against the NCATS MIPE library collection: OCIMY7_PLB cell viability assay (AID 1918987); further: nearly all actives have a fitted effect of over 65% in size
In short: as §1

[13] = Quantitative High-Throughput drug screen in 47 multiple myeloma cell lines against the NCATS MIPE library collection: KMS12PE_JCRB cell viability assay (AID 1918972); further: nearly all actives have a fitted effect of over 30% in size; on viability: series mostly up to about 46 µM
In short: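 Luminescent ATP measurement with CellTiter-Glo gives viability, scaled between DMSO-only wells (100%) and media-only wells (0%). Cells, 500 per well, faced library compounds for 48 hours at 37C.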

[14] = Quantitative High-Throughput drug screen in 47 multiple myeloma cell lines against the NCATS MIPE library collection: KMS26_JCRB cell viability assay (AID 1918975); further: nearly all actives have a fitted effect of over 45% in size
In short: as §2

[15] = Quantitative High-Throughput drug screen in 47 multiple myeloma cell lines against the NCATS MIPE library collection: LP1_DSMZ cell viability assay (AID 1918982); further: nearly all actives have a fitted effect of over 35% in size
In short: as §1

[16] = Quantitative High-Throughput drug screen in 47 multiple myeloma cell lines against the NCATS MIPE library collection: KMS20_JCRB cell viability assay (AID 1918973); further: nearly all actives have a fitted effect of over 45% in size
In short: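 CellTiter-Glo ATP luminescence gave viability after 48 h compound treatment at 37C of 500 multiple myeloma cells per well. Normalisation used DMSO-only wells as 100% and media-only wells as 0% viability; primary qHTS of approved and investigational drugs.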

[17] = Quantitative High-Throughput drug screen in 47 multiple myeloma cell lines against the NCATS MIPE library collection: KMS28PE_JCRB cell viability assay (AID 1918983); further: nearly all actives have a fitted effect of over 35% in size
In short: as §1

[18] = Quantitative High-Throughput drug screen in 47 multiple myeloma cell lines against the NCATS MIPE library collection: L363_DSMZ cell viability assay (AID 1918984); further: nearly all actives have a fitted effect of over 40% in size
In short: as §1
Potency means the concentration at half of the fitted maximal effect.

CC1(C)CCC(C)(C)c2cc(NC(=O)c3ccc(C(=O)O)cc3)ccc21
active: Potency [1] 14.8 µM | Potency [3] 16.6 µM | Potency [4] 13.2 µM | Potency [5] 1.66 µM | Potency [6] 14.8 µM
inactive: Potency [2]

O=c1c(O)c(-c2ccc(O)cc2O)oc2cc(O)cc(O)c12
inactive: Potency [8] | Potency [2] | Potency [9] | viability [6] 122%
active: Potency [7] 2.09 µM | Potency [3] 0.833 µM

Cc1c(C(=O)NN2CCCCC2)nn(-c2ccc(Cl)cc2Cl)c1-c1ccc(Cl)cc1
inactive: Potency [11]
active: Potency [7] 23.5 µM | Potency [10] 20.9 µM | Potency [12] 16.6 µM

COc1ccc2cc([C@H](C)C(=O)O)ccc2c1
inactive: Potency [13] | Potency [14] | Potency [8] | Potency [1] | Potency [4] | Potency [15] | Potency [11] | viability [6] 105%
active: Potency [10] 16.6 µM | Potency [12] 33.2 µM | Potency [5] 20.9 µM

C[C@@H](N)C1CCC(C(=O)Nc2ccncc2)CC1 (stereo not given in full)
inactive: Potency [16] | Potency [8] | Potency [3] | Potency [4] | Potency [11] | viability [6] 141%
active: Potency [12] 11.8 µM | Potency [5] 11.8 µM

COc1cc(C(C)=O)ccc1OCCCN1CCC(c2noc3cc(F)ccc23)CC1
inactive: Potency [8] | Potency [2] | Potency [17] | viability [6] 110%
active: Potency [13] 20.9 µM | Potency [16] 16.6 µM | Potency [14] 0.0074 µM | Potency [10] 18.7 µM | Potency [1] 18.7 µM | Potency [4] 16.6 µM | Potency [5] 6.62 µM

CN(c1nccc(=O)[nH]1)C1CCN(c2nc3ccccc3n2Cc2ccc(F)cc2)CC1
inactive: Potency [13] | Potency [8] | Potency [2] | Potency [17] | Potency [18] | Potency [11] | viability [6] 125%
active: Potency [1] 13.2 µM | Potency [3] 11.8 µM | Potency [9] 26.4 µM

C=CCc1cc(OC)c(O)c(C(=O)NCCO)c1
inactive: Potency [14] | Potency [1] | Potency [2] | Potency [3] | Potency [4] | Potency [15] | Potency [17] | Potency [11] | Potency [5]

CCOc1cc(CC(=O)N[C@@H](CC(C)C)c2ccccc2N2CCCCC2)ccc1C(=O)O
inactive: Potency [1] | Potency [2] | Potency [15] | Potency [17] | Potency [11] | viability [6] 138%

CC1=C(C)C(=O)C(C(CCCCCC(=O)O)c2ccccc2)=C(C)C1=O (stereo not given)
inactive: Potency [16] | Potency [1] | Potency [17] | viability [6] 86.2%
active: Potency [9] 14.8 µM

CC(=O)N1CCN(c2ccc(OC[C@H]3CO[C@](Cn4ccnc4)(c4ccc(Cl)cc4Cl)O3)cc2)CC1
active: Potency [13] 5.26 µM | Potency [16] 7.43 µM | Potency [10] 23.5 µM | Potency [1] 9.35 µM | Potency [4] 11.8 µM | Potency [17] 6.62 µM | Potency [11] 13.2 µM | Potency [5] 18.7 µM | Potency [9] 16.6 µM
inactive: Potency [18]

CCc1nc(N)nc(N)c1-c1ccc(Cl)cc1
active: Potency [9] 2.35 µM
inactive: Potency [16] | Potency [8] | Potency [1] | Potency [17] | Potency [5]

Cc1ccc(C)c(OCCCC(C)(C)C(=O)O)c1
active: Potency [1] 23.5 µM | Potency [12] 18.7 µM
inactive: Potency [7] | Potency [8] | Potency [2] | Potency [15] | Potency [17] | Potency [11] | viability [6] 118%

CC(C)C[C@H](NC(=O)[C@H](Cc1ccccc1)NC(=O)c1cnccn1)B(O)O
active: Potency [7] 0.0148 µM | Potency [14] 0.0148 µM | Potency [10] 0.469 µM | Potency [8] 0.0093 µM | Potency [2] 0.0053 µM | Potency [3] 0.0066 µM | Potency [4] 0.0047 µM | Potency [15] 0.0118 µM | Potency [17] 0.0093 µM | Potency [11] 0.0083 µM | Potency [12] 0.001 µM | Potency [5] 0.0047 µM | Potency [9] 0.0083 µM | Potency [6] 0.0372 µM

N[C@@H](Cc1cc(I)c(Oc2cc(I)c(O)c(I)c2)c(I)c1)C(=O)O
inactive: Potency [13] | Potency [1] | Potency [2] | Potency [4] | Potency [17] | Potency [18] | Potency [12] | Potency [9] | viability [6] 121%
active: Potency [10] 2.96 µM

O=C(O)c1cc(=O)c2c(OCC(O)COc3cccc4oc(C(=O)O)cc(=O)c34)cccc2o1
inactive: Potency [1] | Potency [4] | Potency [15] | Potency [17] | Potency [12] | viability [6] 125%

Cc1ccc(NC(=O)c2ccc(CN3CCN(C)CC3)cc2)cc1Nc1nccc(-c2cccnc2)n1
active: Potency [9] 23.5 µM
inactive: Potency [8] | Potency [2] | Potency [4] | Potency [17]

Cc1cccc(C)c1OCC(=O)N[C@@H](Cc1ccccc1)[C@@H](O)C[C@H](Cc1ccccc1)NC(=O)[C@H](C(C)C)N1CCCNC1=O
inactive: Potency [5]
active: Potency [13] 6.62 µM | Potency [14] 18.7 µM | Potency [10] 16.6 µM | Potency [17] 20.9 µM | Potency [12] 11.8 µM | Potency [9] 18.7 µM

COc1cc2nc(N3CCN(C(=O)C4CCCO4)CC3)nc(N)c2cc1OC (stereo not given)
active: Potency [18] 1.48 µM
inactive: Potency [8] | Potency [1] | Potency [2] | Potency [4] | Potency [17] | Potency [9]

Reference: PubChem BioAssay (NCATS)
